Results from PubChem BioAssay (EPA / NIEHS).
“And” between values parts separate entries of the source, which are not always exact repeats. Equal values may be shown once. Inconclusive results are not listed. The source holds several records for some structures; these can differ, active in one and inactive in another. The source made the active and inactive calls. Rule for the calls, unless noted: active = hit-call score of the fitted dose curve at least 0.9, where 1 is the maximum; inactive = score below 0.9.

Key:
[1] = biological target: human Retinoid X Receptor beta (RXRb), RXRB (gene 6257) (UniProt P28702); assay: ATG_RXRb_TRANS: Attagene TRANS-FACTORIAL HepG2 Assay for human Retinoid X Receptor beta (RXRb) (AID 2283013; active = hit-call score of the fitted dose curve at least 0.9, where 1 is the maximum)
human Retinoid X Receptor beta (RXRb), RXRB (gene 6257), sequence (P28702 whole entry, looked up, the tested form may be a part): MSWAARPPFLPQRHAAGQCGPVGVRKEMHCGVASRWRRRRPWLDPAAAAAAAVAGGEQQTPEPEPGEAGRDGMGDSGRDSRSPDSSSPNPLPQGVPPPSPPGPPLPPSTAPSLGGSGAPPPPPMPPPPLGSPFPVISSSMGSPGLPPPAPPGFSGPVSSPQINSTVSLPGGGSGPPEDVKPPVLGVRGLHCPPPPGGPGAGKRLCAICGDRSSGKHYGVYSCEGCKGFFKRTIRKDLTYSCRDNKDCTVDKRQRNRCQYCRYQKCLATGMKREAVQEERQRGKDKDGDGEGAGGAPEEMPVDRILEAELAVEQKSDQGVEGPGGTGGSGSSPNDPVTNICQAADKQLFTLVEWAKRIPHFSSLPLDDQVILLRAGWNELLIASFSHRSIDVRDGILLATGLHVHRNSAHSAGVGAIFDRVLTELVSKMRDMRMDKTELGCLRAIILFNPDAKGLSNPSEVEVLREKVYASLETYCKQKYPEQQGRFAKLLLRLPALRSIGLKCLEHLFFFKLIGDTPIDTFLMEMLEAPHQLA
In short: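 Chimeric receptor-Gal4 activity was assessed in transiently transfected human HepG2 cells after 24 h exposure. Transcripts from GAL4-UAS reporters were quantified by fluorescent RT-PCR and capillary electrophoresis, with DMSO as negative control and baseline.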

[2] = read-out: E-selectin (Homo sapiens) (UniProt P16581); assay: BSK_3C_Eselectin: BioMAP Diversity Plus: 3C Assay for Eselectin Biomarker Activity (AID 2283015); settings: primary human endothelial cells (HUVEC); actives raise or lower the signal
In short: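 Endpoint derived by bidirectional fitting against DMSO vehicle; signal is ELISA-detected E-selectin from primary HUVEC at 24 h post-dosing, with parallel SRB staining (0.1% SRB, 560 nm) flagging cytotoxicity.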

[3] = read-out: Monocyte Chemoattractant Protein-1 (MCP1), CCL2 (gene 6347); assay: BSK_3C_MCP1: BioMAP Diversity Plus: 3C Assay for Monocyte Chemoattractant Protein-1 (MCP1) Biomarker Activity (AID 2283017); settings: primary human endothelial cells (HUVEC); actives raise or lower the signal
In short: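 Using human vascular primary endothelium, researchers measured MCP-1 by ELISA 24 h after treatment, with DMSO serving as negative control for bidirectional fitting.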

[4] = read-out: Monocyte Chemoattractant Protein-1 (MCP1), CCL2 (gene 6347); assay: BSK_4H_MCP1: BioMAP Diversity Plus: 4H Assay for Monocyte Chemoattractant Protein-1 (MCP1) Biomarker Activity (AID 2283018); settings: primary human endothelial cells (HUVEC); actives raise or lower the signal
In short: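 Endothelial cells from umbilical vein were treated with test chemical, then after 24 h MCP-1 levels were quantified by ELISA; endpoint values came from bidirectional fitting with DMSO as baseline of activity.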

[5] = read-out: Interleukin-8 (IL8), CXCL8 (gene 3576); assay: BSK_3C_IL8: BioMAP Diversity Plus: 3C Assay for Interleukin-8 (IL8) Biomarker Activity (AID 2283020); settings: primary human endothelial cells (HUVEC); actives raise or lower the signal
In short: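 Endothelial primary cells of human umbilical vein origin are dosed with chemical; after 24 h the IL-8 biomarker is measured by ELISA, and concentration–response is fitted in both directions versus DMSO.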

[6] = read-out: Monokine induced gamma interferon (MIG), CXCL9 (gene 4283); assay: BSK_3C_MIG: BioMAP Diversity Plus: 3C Assay for Monokine induced gamma interferon (MIG) Biomarker Activity (AID 2283021); settings: primary human endothelial cells (HUVEC); actives raise or lower the signal;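 for AC50: MIG protein level measured by immunoassay in the treated endothelial cultures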
In short: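 Endothelial primary cells (human umbilical vein) are dosed with test chemical in the 3C system. MIG levels are measured by ELISA at 24 h and fitted in both directions relative to DMSO.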

[7] = biological target: human Vitamin D Receptor (VDR), VDR (gene 7421) (UniProt P11473); assay: ATG_VDR_TRANS: Attagene TRANS-FACTORIAL HepG2 Assay for human Vitamin D Receptor (VDR) (AID 2283022; active = hit-call score of the fitted dose curve at least 0.9, where 1 is the maximum)
human Vitamin D Receptor (VDR), VDR (gene 7421), sequence (P11473 whole entry, looked up): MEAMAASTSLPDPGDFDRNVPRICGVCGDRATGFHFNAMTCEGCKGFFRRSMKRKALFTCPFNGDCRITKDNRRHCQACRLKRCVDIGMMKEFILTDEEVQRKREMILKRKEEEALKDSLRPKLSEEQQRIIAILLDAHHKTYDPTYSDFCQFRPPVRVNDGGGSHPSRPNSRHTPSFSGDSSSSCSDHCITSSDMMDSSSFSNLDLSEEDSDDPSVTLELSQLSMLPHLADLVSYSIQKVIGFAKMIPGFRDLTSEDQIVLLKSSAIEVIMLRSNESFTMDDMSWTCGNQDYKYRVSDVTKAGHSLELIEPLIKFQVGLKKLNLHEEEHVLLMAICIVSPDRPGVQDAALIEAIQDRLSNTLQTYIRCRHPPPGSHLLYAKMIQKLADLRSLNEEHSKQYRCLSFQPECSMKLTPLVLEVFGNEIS
In short: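 Multiplexed TRANS reporter in HepG2; 24 h treatment; reporter mRNA by RT-PCR plus capillary electrophoresis; upregulation scored relative to DMSO.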

[8] = BSK_3C_SRB: Viability Assessment in the BioMAP Diversity Plus: 3C Assay (AID 2283023); settings: primary human endothelial cells (HUVEC);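 note: fitted both ways against DMSO so a hit may be signal rise or drop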
In short: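 Overt cytotoxicity is gauged in parallel confluent HUVEC cultures by SRB total-protein staining at the time of biomarker measurement, 24 h after dosing. Gain or loss of signal is fitted versus DMSO.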

[9] = read-out: Matrix Metallopeptidase 1 (MMP1), MMP1 (gene 4312); assay: BSK_BE3C_MMP1: BioMAP Diversity Plus: BE3C Assay for Matrix Metallopeptidase 1 (MMP1) Biomarker Activity (AID 2283024); settings: primary human bronchial epithelial cells; actives raise or lower the signal
In short: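 MMP1 signal, measured by ELISA after a 24 h chemical exposure of human primary bronchial epithelial cells, is analysed with bidirectional fitting using DMSO as negative control.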

[10] = read-out: Pselectin, SELP (gene 6403); assay: BSK_4H_Pselectin: BioMAP Diversity Plus: 4H Assay for Pselectin Biomarker Activity (AID 2283026); settings: primary human endothelial cells (HUVEC); actives raise or lower the signal
In short: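 Endothelial primary cells (human umbilical vein) are dosed, incubated 24 h, and assayed for surface P-selectin by ELISA; responses in either direction are fitted relative to the DMSO negative control.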

[11] = BSK_4H_SRB: Viability Assessment in the BioMAP Diversity Plus: 4H Assay (AID 2283027); settings: primary human endothelial cells (HUVEC);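 note: cells exposed to compound for 24 h before staining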;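 for AC50: curves fitted both ways versus DMSO so AC50 may be loss or gain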
In short: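 Cytotoxicity readout: sulforhodamine B (0.1%) staining of total protein after 10% TCA fixation, measured at 560 nm in human umbilical vein endothelium at 24 h. DMSO set the baseline; fitting was bidirectional.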

[12] = BSK_BE3C_SRB: Viability Assessment in the BioMAP Diversity Plus: BE3C Assay (AID 2283028); settings: primary human bronchial epithelial cells
In short: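 SRB total-protein staining (0.1%, after TCA fixation) of chemically dosed human bronchial epithelial primary cells at 24 h; DMSO serves as the negative control for bidirectional curve fitting.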

[13] = biological target: Retinoic acid receptor RXR-alpha (Homo sapiens) (UniProt P19793); assay: ATG_RXRa_TRANS: Attagene TRANS-FACTORIAL HepG2 Assay for human Retinoid X Receptor alpha (RXRa) (AID 2283012; active = hit-call score of the fitted dose curve at least 0.9, where 1 is the maximum)
Retinoic acid receptor RXR-alpha (Homo sapiens), sequence (P19793 whole entry, looked up, the tested form may be a part): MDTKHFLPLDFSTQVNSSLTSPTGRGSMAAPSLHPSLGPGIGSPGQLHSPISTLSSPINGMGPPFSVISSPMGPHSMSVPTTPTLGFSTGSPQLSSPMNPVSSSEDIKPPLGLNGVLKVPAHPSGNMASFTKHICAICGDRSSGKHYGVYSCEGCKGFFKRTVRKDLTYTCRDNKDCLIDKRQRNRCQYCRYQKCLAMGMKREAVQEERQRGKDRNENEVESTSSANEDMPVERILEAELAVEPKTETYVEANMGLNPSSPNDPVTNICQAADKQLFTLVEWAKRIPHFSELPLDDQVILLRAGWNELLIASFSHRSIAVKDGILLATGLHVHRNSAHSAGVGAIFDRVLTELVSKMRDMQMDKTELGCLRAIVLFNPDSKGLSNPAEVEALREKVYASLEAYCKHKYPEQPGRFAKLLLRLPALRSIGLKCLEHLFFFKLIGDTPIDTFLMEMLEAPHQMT
In short: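 Measures exogenous chimeric NR-GAL4 activity in transfected HepG2 liver cells after 24 h of dosing. Induced reporter mRNA was detected by RT-PCR with capillary electrophoresis, and gain of signal was analysed against DMSO.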

[14] = read-out: Interleukin-1 alpha (IL1a), IL1A (gene 3552); assay: BSK_BE3C_IL1a: BioMAP Diversity Plus: BE3C Assay for Interleukin-1 alpha (IL1a) Biomarker Activity (AID 2283016); settings: primary human bronchial epithelial cells; actives raise or lower the signal
In short: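 Signal from IL-1a ELISA, taken 24 h after chemical dosing of human bronchial epithelial cells, is compared with DMSO as baseline using bidirectional curve fitting.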

[15] = biological target: human Thyroid Receptor alpha (THRa1), THRA (gene 7067) (UniProt P10827); assay: ATG_THRa1_TRANS: Attagene TRANS-FACTORIAL HepG2 Assay for human Thyroid Receptor alpha (THRa1) (AID 2283014; active = hit-call score of the fitted dose curve at least 0.9, where 1 is the maximum)
human Thyroid Receptor alpha (THRa1), THRA (gene 7067), sequence (P10827 whole entry, looked up, the tested form may be a part): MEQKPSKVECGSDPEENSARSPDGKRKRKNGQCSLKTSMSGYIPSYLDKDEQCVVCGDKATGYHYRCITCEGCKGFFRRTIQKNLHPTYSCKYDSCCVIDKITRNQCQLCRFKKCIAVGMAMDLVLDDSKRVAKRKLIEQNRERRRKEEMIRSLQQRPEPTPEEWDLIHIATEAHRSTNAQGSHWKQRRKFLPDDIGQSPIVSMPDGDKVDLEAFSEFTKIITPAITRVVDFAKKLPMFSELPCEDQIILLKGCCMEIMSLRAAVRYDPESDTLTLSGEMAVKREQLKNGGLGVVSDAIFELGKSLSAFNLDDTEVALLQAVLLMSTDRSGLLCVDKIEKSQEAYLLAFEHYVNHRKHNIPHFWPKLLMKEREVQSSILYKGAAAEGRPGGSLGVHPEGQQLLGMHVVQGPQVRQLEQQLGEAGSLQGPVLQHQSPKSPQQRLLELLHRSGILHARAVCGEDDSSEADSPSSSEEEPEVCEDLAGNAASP
In short: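 Measured here is mRNA from a GAL4-UAS reporter in transfected HepG2 cells carrying a Gal4-fused receptor, 24 h post-dose. DMSO served as negative control and baseline.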

[16] = read-out: Human Leukocyte Antigen - DR isotype (HLADR), HLA-DRA (gene 3122); assay: BSK_3C_HLADR: BioMAP Diversity Plus: 3C Assay for Human Leukocyte Antigen - DR isotype (HLADR) Biomarker Activity (AID 2283019); settings: primary human endothelial cells (HUVEC); actives raise or lower the signal
In short: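 Compound added to primary HUVEC cultures, 24 h incubation, then HLA-DR determined by ELISA; endpoint derived by bidirectional fitting relative to DMSO negative control.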

[17] = BSK_3C_Vis: BioMAP Diversity Plus: 3C Assay for Morphology Visualization (AID 2283025); settings: primary human endothelial cells (HUVEC);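 note: fitted both ways so gain or loss versus DMSO counts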
In short: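 Morphology read by light microscopy serves as a background control for the multiplexed 3C assay in human umbilical vein endothelial cells, taken 24 h after dosing, with DMSO as the negative control and bidirectional curve fitting.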

[18] = read-out: Thrombomodulin, THBD (gene 7056); assay: BSK_3C_Thrombomodulin: BioMAP Diversity Plus: 3C Assay for Thrombomodulin Biomarker Activity (AID 2283029); settings: primary human endothelial cells (HUVEC); actives raise or lower the signal
In short: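 Endothelial cells from umbilical vein are dosed with test chemical and incubated 24 h. Thrombomodulin is then quantified by ELISA, with DMSO serving as negative control and activity baseline.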

Measured: AC50

E-selectin (Homo sapiens), sequence (P16581 whole entry, looked up): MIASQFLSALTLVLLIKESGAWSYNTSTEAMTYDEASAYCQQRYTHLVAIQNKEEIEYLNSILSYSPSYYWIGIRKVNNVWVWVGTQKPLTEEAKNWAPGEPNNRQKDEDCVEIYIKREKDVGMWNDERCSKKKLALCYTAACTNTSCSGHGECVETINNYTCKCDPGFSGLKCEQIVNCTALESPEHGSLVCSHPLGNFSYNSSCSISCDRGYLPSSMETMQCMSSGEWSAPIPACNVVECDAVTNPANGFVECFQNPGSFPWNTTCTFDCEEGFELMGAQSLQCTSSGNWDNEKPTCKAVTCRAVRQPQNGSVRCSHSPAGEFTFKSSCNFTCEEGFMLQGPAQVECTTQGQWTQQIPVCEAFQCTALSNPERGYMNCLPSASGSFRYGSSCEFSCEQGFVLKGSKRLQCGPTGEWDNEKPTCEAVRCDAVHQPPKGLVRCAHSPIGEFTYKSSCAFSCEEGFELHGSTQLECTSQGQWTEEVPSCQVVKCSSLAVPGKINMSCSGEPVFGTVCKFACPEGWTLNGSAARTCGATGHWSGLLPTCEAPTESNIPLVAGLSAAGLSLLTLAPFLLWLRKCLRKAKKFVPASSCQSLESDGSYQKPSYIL

O=C(Cl)C(F)(F)C(F)(F)C(F)(F)C(F)(F)C(F)(F)C(F)(F)F
inactive: [1] | [2] | [3] | [4] | [5] | [6] | [7] | [8] | [9] | [10] | [11] | [12]
active: [5] 27 µM | [9] 29.3 µM and 30 µM

CCOC(=O)CC(=O)C(F)(F)C(F)(F)F
not listed: [1] | [9] | [15] | [16] | [17] | [18]
inactive: all other assays above

CN(C(=O)C(F)(F)C(F)(F)C(F)(F)F)[Si](C)(C)C
not listed: [1] | [8] | [14] | [17] | [18]
inactive: all other assays above

OCCC(O)CO (configuration not stated)
inactive: [13] | [1] | [15] | [7]

CC1=CCC(=O)O1
inactive: [13] | [1] | [7]

CCOC(C=C(C)CCC=C(C)C)OCC
active: [2] 32.8 µM | [3] 32.1 µM | [4] 30.4 µM | [16] 35.4 µM | [5] 29.8 µM | [6] 36 µM | [17] 37.1 µM | [10] 30.2 µM | [11] 31 µM | [18] 3.97 µM
inactive: [1] | [12]

OCC(F)(F)C(F)(F)C(F)(F)C(F)(F)C(F)(F)C(F)(F)C(F)(F)C(F)(F)CO
active: [10] 9.58 µM | [11] 36.5 µM
inactive: [2] | [3] | [4] | [5] | [6] | [7] | [10] | [11] | [12]

Brc1nc2ccccc2s1
not listed: [1] | [8] | [15] | [16] | [18]
inactive: all other assays above
